# Reference: PubChem BioAssay (NCATS)
# Where “and” joins values, the source holds several entries; their conditions need not be identical. Identical values can stand only once. Inconclusive results are not listed. Calls of active or inactive are those of the source. The call rests on the fitted dose curve; in most records, active means well fitted cell-killing curve with a large enough effect; inconclusive means small, poorly fitted or top-dose-only effect, or effect the other way; inactive means no such curve, though single readings can be large or run the other way.
# Assay: Viability qHTS for spleen associated tyrosine kinase inhibitor (SYKi) drug resistant MV4-11 cells (AID 1963824); further: nearly all actives have a fitted effect of over 35% in size
# Details: SYKi-resistant MV4-11 viability, CellTiter-Glo, 72 h; series mostly up to 45 µM
# Text: Department of Medicine, Hematology/Oncology
# University Hospital Frankfurt, Germany.
# Trials have shown promising clinical activity of the selective SYK inhibitor entospletinib in patients with high expressing HOXA9/MEIS1 acute leukemias. As the development of resistance mechanisms is a common problem in the use of targeted drugs, we performed a chemical library screen to identify drug sensitivities in SYK inhibitor resistant AML cells. […] Glucocorticoids are potent immunosuppressants which work in part by inhibiting the transcription of cytokine genes.
# Described herein is a viability screen to look for activity in the SYK inhibitor drug resistant cell line against four NCATS compound libraries (MIPE 5.0, NPC, NPACT, and Kinase) totaling 11372 compounds. Active hits were reacquired for confirmation and further secondary assay testing.
# SEQUENCE No. (e.g., 1, 2, 3, etc.); […] (e.g., Cells, Incubation, Reagent, etc.); VALUE; DESCRIPTION.
# 1; Media; 2uL; white, solid-bottom Corning assay plate.
# 2; Compounds; 23nL; Echo acoustic dispenser.
# 3; Cell; 5uL; 500 cells per well.
# 4: Incubation; 72hr; 37 C, 5% CO2, 95% humidity.
# 5; Reagent; 3uL; CellTiter-Glo reagent (Promega).
# 6; Incubation; 10min; room temperature.
# 7; Detection; Luminescence; ViewLux plate reader (PerkinElmer).
# NOTES (numbers refer to Sequence numbers above
# 1. Quantitative high-throughput screening (qHTS) of small molecule compounds was conducted on drug resistant SYKi MV4-11 cell line.
# 2. Twenty-three nanoliter of small molecule compounds were added to each assay plates using the Echo acoustic dispenser (Beckman Coulter).
# 3. Cells were seeded into the assay plates at a final density of 500 cells in 5uL of media per well using the Multidrop Combi dispenser.
# 4. Plates were covered with stainless steel gasketed lids and incubated for 72 hours at standard cell culture conditions.
# 5. Viability was assessed by adding 3uL of CellTiter-Glo detection reagent (Promega).
# 6. Plates were covered with gasket lids and incubated for 10 minutes at room temperature.
# 7. Luminescence was measured on a ViewLux plate reader (PerkinElmer).
# Potency means the concentration at half of the fitted maximal effect.
Structure (SMILES),Potency,"viability, % of control"
Cc1cn2cc(C(=O)N(C)CCO)cc(NC3CCOc4cccc(C)c43)c2n1 (stereo not given),inactive,–
OC[C@H]1O[C@@H](OC[C@H]2O[C@@H](OC/C=C/c3ccccc3)[C@H](O)[C@@H](O)[C@@H]2O)[C@@H](O)[C@@H]1O,inactive,–
O=C1NC(c2ccccc2)(c2ccccc2)C(=O)N1COP(=O)(O)O,inactive,–
COc1ccc2cc3[n+](cc2c1OC)CCc1cc2c(cc1-3)OCO2,1.68 µM (active) and 934 nM (active),–
COC(=O)Nc1nc2ccc(C(=O)c3cccs3)cc2[nH]1,42.2 nM (active) and 118 nM (active),–
COc1ccccc1[C@@H]1C2=C(CC(C)(C)CC2=O)Nc2n[nH]c(C(F)(F)F)c21,23.1 µM (active),–
C=C(C)C(=O)O[C@H]1C[C@@](C)(OC(C)=O)[C@@]2(O)CC[C@@](C)(O)[C@H](OC(C)=O)[C@@]23OC(=O)C(COC)=C13,11.2 µM (active),–
[Cl][In]([Cl])[Cl],inactive,–
C[C@H]1NCc2cc(-c3ccc4c(=O)c(C(=O)O)cn(C5CC5)c4c3OC(F)F)ccc21,inactive,–
Cc1ccc(C(=O)C(=O)O)cc1C,inactive,–
Cc1[nH]nc2ncc(C(=O)N3CCC[C@H]3c3ccc(Cl)cc3)cc12,2.95 µM (active),–
Clc1ccc2c(c1)N=C(N1CCNCC1)c1ccccc1N2,20.6 µM (active),–
COc1ccc(C2CNC(=O)C2)cc1OC1CCCC1 (stereo not given),inactive,–
O=c1[nH]c(=O)n([C@H]2C[C@H](O)[C@@H](CO)O2)cc1F,0.105 µM (active),–
CNC12CC3C[C@@](C)(C1)C[C@](C)(C3)C2,inactive,–
C#Cc1cccc(Nc2ncnc3cc4c(cc23)OCCOCCOCCO4)c1,18.6 µM (active),–
Cc1ccc(NC(=O)c2ccc(CN3CCN(C)CC3)cc2)cc1Nc1nc(-c2cccnc2)cs1,13 µM (active) and 13.2 µM (active),–
COc1cc(O)cc(O)c1,inactive,–
O=C(O)CC(=O)OC[C@H]1O[C@@H](Oc2ccc3c(c2)OC[C@H]2c4cc5c(cc4O[C@@H]32)OCO5)[C@H](O)[C@@H](O)[C@@H]1O,inactive,–
Cc1ncc([N+](=O)[O-])n1C[C@H](O)CN1CCOCC1,inactive,–

Structure (SMILES),Potency,"viability, % of control"
CCN(c1ccccc1)c1cc(NC)[n+](C)c(C)n1,18.6 µM (active),–
C[C@@H]1O[C@@H](O[C@@H]2[C@@H](O)[C@@H](O[C@]3(CO)O[C@H](CO)[C@@H](O)[C@@H]3OC(=O)/C=C/c3ccc(O)cc3)O[C@H](CO)[C@H]2OC(=O)/C=C/c2ccc(O)cc2)[C@H](O)[C@H](O)[C@H]1O[C@@H]1O[C@@H](C)[C@H](O[C@@H]2OC[C@](O)(CO)[C@H]2O)[C@@H](O)[C@H]1O,–,102% [at 9.25 µM] (inactive)
O=C(NO)C1(CS(=O)(=O)c2ccc(Oc3ccc(Cl)cc3)cc2)CCOCC1,16.6 µM (active),–
Cc1nc(-c2cccnc2)sc1C(=O)Nc1ccccc1-c1cn2c(CN3CCOCC3)csc2n1,inactive,–
COc1ccc(CC2c3cc(OC)c(OC)cc3CC[N+]2(C)CCC(=O)OCCCCCOC(=O)CC[N+]2(C)CCc3cc(OC)c(OC)cc3C2Cc2ccc(OC)c(OC)c2)cc1OC (stereo not given),18.6 µM (active),–
Nc1ncnc2c1c(-c1ccc(Oc3ccccc3)cc1)nn2[C@@H]1CCCNC1,0.259 µM (active),–
COc1nc(N)nc2c1ncn2[C@@H]1O[C@H](CO)[C@@H](O)[C@@H]1O,inactive,–
CC1[C@@H](O)[C@@H](O)C2[C@]3(C)C(C[C@H]4OC(=O)[C@H](O)[C@]1(O)[C@@]24C)C(C)(O)C[C@H](O)[C@H]3O (stereo not given in full),inactive,–
CCc1cc2c(cc1CC)CC(NCC(O)c1ccc(O)c3[nH]c(=O)ccc13)C2 (stereo not given),13 µM (active),–
COc1cc2c(cc1NS(=O)(=O)c1ccc(Br)cc1C)n(C)c(=O)n2C,2.31 µM (active),–
N=c1ccn2c(n1)O[C@H]1[C@@H](O)[C@@H](CO)O[C@H]12,3.32 µM (active),–
CCN(CC)Cc1ccc2cc(COC(=O)Nc3ccc(C(=O)NO)cc3)ccc2c1,206 nM (active) and 372 nM (active),–
O=C(O[C@H]1[C@H](Oc2ccc(O)cc2CO)O[C@H](CO)[C@@H](O)[C@@H]1O)c1ccccc1,inactive,–
COc1cc(C(=O)NC2CCN(C)CC2)c(F)cc1Nc1ncc2c(n1)N(C1CCCC1)CC(F)(F)C(=O)N2C,0.0092 µM (active),–
CN1C(=O)CC[C@H]1c1cccnc1,inactive,–
CC1CCC23COC(=O)C2=CC(O)CC3C1(C)CCC1=CC(O)OC1=O (stereo not given),inactive,–
N#Cc1ccc(C2CCCc3cncn32)cc1 (stereo not given),inactive,–
COC(=O)C1=COC(OC2OC(CO)C(O)C(O)C2O)C2C1CC(OC(=O)C(O)CC(=O)O)C2C (stereo not given),inactive,–
Cc1cc2nc(NCCCO)n(CC(=O)c3cc(C(C)(C)C)c(O)c(C(C)(C)C)c3)c2cc1C,8.2 µM (active),–
C[C@@H](NCCCc1cccc(C(F)(F)F)c1)c1cccc2ccccc12,13.3 µM (active) and 7.42 µM (active),–
